The entries come from a sample that favours hits as a whole.
Dicer processing = inhibitors of Dicer pre-microRNA processing, primary screen, biochemical, cat-ELCCA, chemiluminescence; Endoribonuclease Dicer (Homo sapiens), Q9UPY3; AID 1347074, 2019; z-score at 25 µM; 6% of 47,000 active; cat-ELCCA pre-miR-21 Dicer processing; hits give high values; in the data active = z-score above about 3, passing the limit was not always enough;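 also: plate controls were vehicle for no effect and no enzyme for full effect; higher signal means more uncleaved substrate so more Dicer inhibition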
* hit, by the source's call.

SMILES	Dicer processing
CNC(=O)n1cc(Br)c(/C(N)=N\OCc2ccccc2)n1	0.37
O=C(Nc1ccc2ccccc2n1)c1ccccc1Cl	3.2*
Clc1ccc(C2=NN3C(C2)c2ccccc2OC3c2ccncc2)cc1 (stereo unspecified)	6*
COc1ccccc1C(=O)CC1(O)C(=O)N(CCc2ccccc2)c2ccc(Br)cc21 (stereo unspecified)	4.3*
CC(=O)Nc1ccc(S(=O)(=O)Oc2ccccc2N2CCCCC2)cc1	-0.23
Cn1c(-c2ccc(F)cc2)cnc1NCc1cc(Br)ccc1F	3.1*
CC1=C(C(=O)OC2CCCC2)C(c2ccc(F)c(F)c2)C2=C(CCCC2=O)N1 (stereo unspecified)	0.54
CC(=O)N1CCSC1C(=O)NN(C(=O)c1cc2ccccc2s1)C(=O)c1cc2ccccc2s1 (stereo unspecified)	0.2
Cc1cc(C)nc(Nc2ncc(O)n2-c2ccc(C)c(C)c2)n1	3.6*
CCCCn1c(C)nc2c(=O)oc3ccccc3c21	-0.43
CC(C)(C)c1ccc(C(=O)N/N=C(/C(=O)O)c2ccccc2)cc1	0.11
S=C(NCc1csc2ccccc12)c1ccccc1	-1.4
COc1ccc(CCN2CSC(=S)N(CCc3ccc(OC)c(OC)c3)C2)cc1OC	7.9
O=C(COc1ncnc2cc(Cl)ccc12)Nc1ccc(Cl)cc1	0.48
CSC(=Nc1ccc(C)cc1)Nc1ccc(C)cc1	0.74
COc1ccc(C2CC(c3ccc(Cl)cc3)Nc3nc(N)nn32)cc1OC (stereo unspecified)	-1.2
CC(C)(C)OC(=O)NC1CCN(C(=O)Nc2ccc(F)cc2F)CC1	0.45
O=[N+]([O-])c1cc2c(c(CSCCO)c1)OCOC2	1.5
Cc1ccccc1NC(=O)/C=C/C(=O)O	-0.63
CC1(C)Cc2ccccc2C2=C(C(=O)N3CCCC3)C(=O)C(=O)N21	-1.3
Cc1ccc(NC2=CC(=O)CC(C)(C)C2)cc1C	3.5*
COc1cc(C2Nc3c(C)cccc3-c3cc(C)nn32)ccc1O (stereo unspecified)	0.04
Cc1nsc(-c2ccc(Cl)cc2)n1	-0.04
CCOC(=O)C(NC(=O)c1cccc(C)c1)(Nc1cccc(C)n1)C(F)(F)F (stereo unspecified)	-1.6
CCOC(=O)N1CCN(C(=O)c2ccc([N+](=O)[O-])o2)CC1	3.5*
SMILES	Dicer processing
CCOc1ccc(-c2cc(OC(=O)c3ccccc3F)c3c(C)oc(C)c3c(=O)c2)cc1	0.02
CN(CCOC(=O)c1cc2ccccc2oc1=O)c1ccc(C(F)(F)F)cc1[N+](=O)[O-]	0.08
O=c1oc2cc(S(=O)(=O)N3CCCC3)ccc2c2ccc(S(=O)(=O)N3CCCC3)cc12	3.5*
COc1ccc(-c2cc(-c3ccc(C)cc3)[nH]c(=S)c2C#N)cc1	0.56
COC(=O)C1C2C=CC3(CN(C(C)c4ccccc4)C(=O)C13)O2 (stereo unspecified)	1
COc1ccc(C2=Nc3cccc4cccc(c34)N2)cc1	0.66
COCOc1ccc(C(=O)O)cc1OC	-0.83
Cn1cc(Br)c(-c2cccc(NS(=O)(=O)c3ccc(Cl)cc3)c2)n1	0.02
Cc1ccccc1NS(=O)(=O)c1cccc2c(N(C)C)cccc12	-0.66
Cc1cccn2cc(-c3ccccc3Cl)nc12	0.28
COc1cc(CNCCSc2nnnn2C)ccc1OCc1cccc(Cl)c1	-0.89
CCOC(=O)c1c(-c2ccc(C)cc2)csc1N	-0.33
CC(C)(C)c1ccc(-c2nc3ccccc3c(=O)o2)cc1	1.4
CCOC(=O)c1cnc(NNS(=O)(=O)c2cc(C)c(Cl)cc2C)nc1C(F)(F)F	2.4
Cc1c(N=CN(C(=O)c2ccccc2)c2cccc([N+](=O)[O-])c2C)cccc1[N+](=O)[O-]	-0.95
O=c1nc(/C=C/c2ccc(O)c(O)c2)oc2ccccc12	4*
CCCCc1c(O)nc(SCCC(=O)O)[nH]c1=O	-0.2
O=C1NCCCCC1NS(=O)(=O)c1cccs1 (stereo unspecified)	-0.93
CCOC(=O)C1=C(C)NC2=C(C(=O)CC(C)(C)C2)C1c1cccc(F)c1 (stereo unspecified)	-0.62
COC(=O)c1cnn2c(C(F)F)cc(-c3ccc(C)cc3)nc12	-1.5
Nc1nc2c(c(=O)[nH]1)C(c1ccc(OCc3ccc(Cl)cc3)cc1)CC(=O)N2 (stereo unspecified)	0.12
COc1ccc(N2C(=O)C3C4c5ccccc5C(c5ccccc54)C3C2=O)cc1 (stereo unspecified)	1.5
CC(C)Oc1ccc(C2CC(=O)N(c3ccc(C(=O)O)cc3)C2=O)cc1 (stereo unspecified)	4.8*
COc1ccc(OCc2nnc(NC(=O)Nc3ccccc3F)s2)cc1	2.1
Nc1nc2ccc(Cc3nc4ccccc4o3)cc2s1	-0.46
SMILES	Dicer processing
Cc1ccc(S(=O)(=O)N/N=C2/CCCCCCCCCCC2CCC#N)cc1 (stereo unspecified)	-2
O=C(NCc1nnc2c(Cl)cc(C(F)(F)F)cn12)c1ccccc1	-1.2
C1=CC2c3c(ccc4ccccc34)NC(c3ccccc3)C2C1 (stereo unspecified)	6.5
CC(C)(C)c1ccc(C(=O)/C=C2\NC(=O)CS2)cc1	-2.3
COc1cccc(NC(=O)Nc2nnc(COc3ccc(F)cc3)s2)c1	4.4*
CN1CCN(C(c2cccs2)N2CCN(C)CC2)CC1	4.6*
CC1(C)OC(=O)C(Cc2ccc([N+](=O)[O-])cc2)C(=O)O1	-0.36

Assay outcomes as filed in PubChem.
